Screens from PubChem BioAssay.
HP1b binding inh: blocks HP1-beta chromodomain binding to methylated histone tails. AlphaScreen HP1-beta / biotin-H3K9me3 peptide binding. Potency, µM (doses to about 114 µM), inactives show top-dose activity change, negative = inhibition, usual class: inhibitors. hit rate 0.56% among 390,000. AID 540317; also: nearly all actives have a fitted effect of over 70% in size
Target sequence (P83916 whole entry, looked up): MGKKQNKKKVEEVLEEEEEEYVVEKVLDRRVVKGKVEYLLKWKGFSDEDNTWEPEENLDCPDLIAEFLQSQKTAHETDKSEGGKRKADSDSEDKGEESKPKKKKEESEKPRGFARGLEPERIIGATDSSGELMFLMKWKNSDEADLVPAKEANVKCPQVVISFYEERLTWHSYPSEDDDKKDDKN
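HP1-beta protein (50 nM final) preincubated 30 min at room temperature with biotinylated H3(1-18)K9me3 peptide (50 nM) in PBS pH 7.4, 0.01% Tween-20, then compound added for 30 min. AlphaScreen streptavidin donor/nickel chelate acceptor beads (10 ug/mL final), 30 min dark, luminescence read.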
L3MBTL1 block: L3MBTL1 (human) inhibition; hit rate 0.66% among 230,000; AID 485360; AlphaScreen L3MBTL1–H3K9me1 peptide binding; Potency, µM (doses to about 57.1 µM), without a hit: at the top dose activity, negative = inhibition, usual class: inhibitors; also: % is scaled to controls: 0 for no effect and ±100 for the full control effect; nearly all actives have a fitted effect of over 60% in size
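L3MBTL1 (50 nM) pre-complexed 30 min with biotinylated H3(1-15)K9me1 peptide (75 nM), then compounds added for 30 min at room temperature; AlphaScreen streptavidin donor/nickel chelate acceptor beads (10 ug/mL final) read after 30 min dark incubation.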
BAZ2B block: blocks human BAZ2B | Potency, µM (doses to about 114 µM), for the others: at the highest dose activity change, negative = inhibition, hits mostly inhibitors | Q9UIF8 | hit rate 4.4% among 360,000 | AlphaScreen BAZ2B-H3K14Ac peptide displacement; also: % is scaled to controls: 0 for no effect and ±100 for the full control effect; nearly all actives have a fitted effect of over 60% in size
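Protein-peptide AlphaScreen: BAZ2B 50 nM, b-H3K14Ac 50 nM, 1x PBS pH 7.4 + 0.01% Tween-20. Preincubation 30 min RT; cpd 30 min RT (top 110 uM); beads 20 min RT, light-protected.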
JMJD2A Tudor: JMJD2A Tudor domain (human) inhibition; AlphaScreen JMJD2A-Tudor / H3K4me3 peptide binding; Potency, µM (top dose mostly 114 µM), for the others: at the highest dose activity change, negative = inhibition, hits mostly inhibitors; hit rate 4.4% among 390,000; AID 504339; also: % is scaled to controls: 0 for no effect and ±100 for the full control effect; nearly all actives have a fitted effect of over 50% in size
G9a block: inhibitors of human histone lysine methyltransferase G9a; Potency, µM (titrated, usually from 102 µM), for the others: at the top dose activity, negative = inhibition, actives largely listed as inhibitors; G9a H3K9 monomethylation, AlphaScreen, 2 h; Q96KQ7; hit rate 8.8% among 350,000; also: % is scaled to controls: 0 for no effect and ±100 for the full control effect; nearly all actives have a fitted effect of over 75% in size
Target sequence (Q96KQ7 913-1193 limits assumed): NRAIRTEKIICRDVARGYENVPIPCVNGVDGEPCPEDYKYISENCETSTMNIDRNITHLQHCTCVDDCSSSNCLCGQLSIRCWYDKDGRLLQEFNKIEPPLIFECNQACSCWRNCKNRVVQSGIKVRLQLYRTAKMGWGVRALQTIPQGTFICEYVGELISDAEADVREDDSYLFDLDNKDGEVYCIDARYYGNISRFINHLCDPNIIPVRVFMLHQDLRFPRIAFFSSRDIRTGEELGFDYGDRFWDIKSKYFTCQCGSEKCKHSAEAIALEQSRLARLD
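G9a (20 nM) was preincubated 15 min with compound, then reacted 2 h at room temperature with 500 nM biotin-H3K9 peptide and 20 µM SAM. Monomethyl-H3K9 detected by AlphaScreen using anti-H3K9me1 antibody.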
An asterisk follows results filed as active; ? = inconclusive; . = no result given; [ ] = remark or other dose. Sampled rows, rich in hits. Any-hit rate of the full collection: about 11%. Calls follow the shape of the dose curve; as a rule, active = well fitted inhibition curve with a large enough effect; inconclusive = small, poorly fitted or top-dose-only effect; inactive = no such curve, though single readings can be large or run the other way. Potency is read from the fitted curve at half-maximal effect.

SMILES	HP1b binding inh	L3MBTL1 block	BAZ2B block	JMJD2A Tudor	G9a block
O=C(Cc1ccccc1F)Nc1cc(S(=O)(=O)N2CCCC2)ccc1Cl	22%	1%	-6%	-5%	27%[59 µM]
CCCN(C(=O)Cc1nc(N)n[nH]1)C1(C(=O)Nc2c(C)cccc2C)CCCCC1	43%	1%[11.4 µM]	79µM*	-35%	-4%[12.7 µM]
O=C1N=c2ccccc2=C1c1c(O)n(-c2cccc(F)c2)[nH]c1=O	?	0%	?	?	4µM*
CCc1nnc(NS(=O)(=O)c2ccc(NC(=S)NC(=O)/C=C/c3ccccc3)cc2)s1	-29%	4%	?	79µM*	?
COc1ccccc1NCC(=O)c1ccc(Cl)cc1	?	.	?	?	50µM*
CN1CCN(c2ccc(C(=O)c3ccc(Br)cc3)cc2[N+](=O)[O-])CC1	?	-25%	40µM*	22µM*	45µM*
COC(=O)CCC(=O)N(CCN(C(=O)CCC(=O)OC)c1ccccc1)c1ccccc1	-2%	.	.	-19%	-7%
Cc1cnc(CNc2ncnc3ccc(-c4ccccc4C(F)(F)F)cc23)cn1	.	.	.	.	0%[0.501 µM]
C/C(=N\NC(=O)c1cc(-c2cccs2)nc2ccccc12)c1ccccn1	32%	28µM*	5.6µM*	28µM*	-9%
O=C(c1ccc2c(c1)OCO2)N(Cc1ccco1)C1(C(=O)NC2CCCCC2)CCCCC1	-10%	.	-6%	-22%	79µM*
COc1ccc2ccccc2c1CN1CCN(C(=O)c2ccco2)CC1	1%	.	?	-33%	-11%
CCOC(=O)c1ccc(NC(=O)NNS(=O)(=O)c2cc(OC)ccc2OC)cc1	46%	.	-24%	-6%	71µM*
Cc1ccc2ccccc2[n+]1CCCS(=O)(=O)[O-]	55%	-10%	-29%	-18%	50µM*
CCOC(=O)C1=C(C)N=c2s/c(=C/c3ccc(OCC(=O)O)c(OC)c3)c(=O)n2C1c1ccc(Cl)cc1 (centres undefined)	32µM*	.	.	20µM*	.
COc1ccccc1NS(=O)(=O)c1cc(N2Cc3ccccc3C2=N)ccc1N1CCOCC1	?	-15%	.	?	14µM*
CC1(C)CC(=O)C(C=NCCN2CCN(C(=O)CC3CCCC3)CC2)=C(O)C1	44%	8%	7%	-9%	-4%[59 µM]
c1ccc(NNC2=NCCS2)cc1	?	.	-14%	4µM*	50µM*
Cc1ccc(NC(=O)CSC2=C(C#N)C(c3ccc4c(c3)OCO4)C3=C(CCCC3=O)N2)c(C)c1 (centres undefined)	30%	-11%	-34%	-26%	50µM*
CC(=O)NC(=S)Nc1ccc(NC(=O)COc2ccc(Cl)cc2)cc1	43%	.	-1%	-5%	5.6µM*
CCOC(=O)c1sc(NC(=O)CSc2nnc(-c3ccco3)n2CC)c(C(=O)OCC)c1C	-9%	-3%	?	-34%	18µM*
CCOc1cc(C2C3=C(CCCC3=O)N(C)C3=C2C(=O)CCC3)cc(Cl)c1O	18%	-13%	5%	5%	?
CCn1c(Cn2nnc(-c3ccccc3)n2)nnc1SCC(=O)Nc1ccc(N(C)C)cc1	23%	-1%	-5%	-27%	13µM*
Cc1ccc(C(=O)Nc2cc3cc(Cl)ccc3oc2=O)cc1	28%	.	5%	-19%	8%[59 µM]
CCCOc1ccc(NCC(=O)Nc2ccc(C)cc2C)cc1	-24%	-17%	?	?	8.9µM*
O=C(CCCCCn1c(=O)c2sccc2n(CC(=O)Nc2cc(C(F)(F)F)ccc2Cl)c1=O)NCc1ccccc1Cl	23%	.	-8%	-14%	-24%[59 µM]
COCCn1c(=O)c(-c2cc(F)cc(F)c2)nc2cnc(Nc3cccc(OC)c3)nc21	.	.	.	.	-2%[12.7 µM]
CCc1nn(CC(=O)N(CC)Cc2ccccc2)c(=O)c2cc3occc3n12	10%	.	-13%	-19%	-5%[59 µM]
COc1ccc2c(c1)c1c(c(=O)n(-c3ccccc3)c(=O)n1CC(=O)Nc1ccc(F)cc1)n2C	24%	.	-3%	4%	6%[59 µM]
Cc1ccc(Nc2nc(-c3c(C)nc4ccccn34)cs2)cc1	5%	0%	-38%	?	?
